PubChem BioAssay AID1851 (National Center for Advancing Translational Sciences (NCATS), 2009)
In all, about 16,000 compounds went through this assay and about 5,100 (32%) were called active. Another 25% or so got no clear call; they are omitted. The call rests on the fitted dose curve; in most records, active means well fitted curve in the direction sought with a large enough effect; inconclusive means small, poorly fitted or top-dose-only effect, or effect the other way; inactive means no such curve, though single readings can be large or run the other way. The list shows a part of the results.

Each compound was assayed against Cytochrome P450 3A4 (Homo sapiens) (UniProt P08684) (assay: Cytochrome panel assay with activity outcomes). Conditions: recombinant CYP, pro-luciferin dealkylation, luminescence, p450-cyp3a4; series mostly up to 57.1 µM; activity, negative = inhibition: at the top concentration.
Cytochrome P450 3A4 (Homo sapiens), sequence (P08684 whole entry, looked up): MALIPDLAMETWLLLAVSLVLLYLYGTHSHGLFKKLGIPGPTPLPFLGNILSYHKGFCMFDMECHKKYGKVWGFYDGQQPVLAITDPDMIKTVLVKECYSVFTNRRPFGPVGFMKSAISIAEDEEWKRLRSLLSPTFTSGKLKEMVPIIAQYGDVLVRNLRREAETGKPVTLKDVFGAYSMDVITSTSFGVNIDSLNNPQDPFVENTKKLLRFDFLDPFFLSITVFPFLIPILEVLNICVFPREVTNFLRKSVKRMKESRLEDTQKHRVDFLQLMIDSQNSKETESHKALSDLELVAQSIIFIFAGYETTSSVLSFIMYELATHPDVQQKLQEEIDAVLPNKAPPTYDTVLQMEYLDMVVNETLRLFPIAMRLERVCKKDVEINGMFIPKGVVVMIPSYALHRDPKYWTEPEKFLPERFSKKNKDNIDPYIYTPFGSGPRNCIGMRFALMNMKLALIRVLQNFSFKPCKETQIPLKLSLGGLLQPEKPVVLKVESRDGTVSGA
On the % scale 0 is the no-effect control and ±100 the full control effect.

| SMILES | activity, negative = inhibition | AC50 |
| --- | --- | --- |
| COc1cccc(-c2nc(N(C)Cc3ccco3)c3ccccc3n2)c1 |  | 10 µM (active) |
| Cc1ccc(NC(=O)CCC(=O)NNC(=O)c2ccco2)cc1C | -4.43% [at 2.29 µM] (inactive) |  |
| COC(=O)[C@@H]1C[C@H]1[C@@H](NC(=O)c1cc(C)nn1C)c1ccccc1 |  | 10 µM (active) |
| O=C(Nc1ccc(Oc2ccccc2)cc1)C1CCN(c2c3c(nc4ncnn24)CCC3)CC1 | -19% (inactive) |  |
| COCc1c(C(=O)OCC(=O)N2c3ccccc3NC(=O)C2(C)C)oc2ccccc12 | 0.0262% (inactive) |  |
| C[N+]1(CC(=O)OCCCc2ccccc2)CCOCC1 | 7.58% (inactive) |  |
| Cn1c(C(=O)NCC2CCCO2)cc2c(=O)n3ccccc3nc21 (configuration not stated) | 12.1% (inactive) |  |
| Fc1ccc(NC(=S)NCCc2ccccc2)c(F)c1F | 7.09% (inactive) |  |
| CC(C)(CO)N1CCN(C(=S)Nc2ccccc2)CC1 | -8.25% [at 11.4 µM] (inactive) |  |
| O=C(C1CCN(S(=O)(=O)N2CCOCC2)CC1)N1CCN(c2ccccc2)CC1 | -27.5% (inactive) |  |
| Cc1ccc2nc(-c3ccc(NC(=O)Cc4cccs4)cc3)[nH]c2c1 | -7.46% [at 2.29 µM] (inactive) |  |
| O=S(=O)(c1ccc(Cl)s1)N1CCc2ccccc2C1 | 17.9% (inactive) |  |
| CCS(=O)(=O)c1ccc(C(=O)Nc2ccccc2)c(Cl)c1Cl |  | 5.01 µM (active) |
| COc1ccccc1CNc1ncncc1-c1ccccc1OC |  | 0.2 µM (active) |
| COc1ccccc1CNC(=O)CCCn1c(=O)c2ccccc2n(CC(=O)NC2CCCC2)c1=O |  | 4.47 µM (active) |
| O=C(CSCc1ccc(Cl)cc1)Nc1ccc2c(c1)OCCO2 | -20.7% [at 11.4 µM] (inactive) |  |
| CC1CCCN(CC(O)COCC2COc3ccccc3O2)C1 (configuration not stated) | -2.38% (inactive) |  |
| COc1ccc(CCNC(=O)C2CCN(S(=O)(=O)N3CC(C)CC(C)C3)CC2)cc1OC (configuration not stated) |  | 7.08 µM (active) |
| CCOC(=O)N/N=C1/C[C@@H](O)[C@@H](O)[C@@H]2[C@@H]3C(=O)N(c4cccc(Oc5ccccc5)c4)C(=O)[C@H]3CC[C@@H]12 | -28.7% [at 11.4 µM] (inactive) |  |
| Cc1ccc(C)c(-n2c(CNC(=O)c3ccco3)nnc2SCC(=O)N2CCc3ccccc32)c1 |  | 7.08 µM (active) |
| C/C(O)=C\c1nc2ccccc2oc1=O | -17.8% (inactive) |  |

| SMILES | activity, negative = inhibition | AC50 |
| --- | --- | --- |
| CN(C)c1ccc(-c2nccc(Nc3ccc(F)cc3)n2)cc1 |  | 12.6 µM (active) |
| NCCn1c(=O)c(CCc2ccccc2)nc2cncnc21 |  | 15.8 µM (active) |
| COc1ncc2nc(-c3cn(C)c4ccccc34)c(=O)n(Cc3ccc(F)cc3)c2n1 |  | 6.31 µM (active) |
| COc1ccc([N+](=O)[O-])cc1NC(=S)NC(NC(=O)Cc1ccc(OC)c(OC)c1)C(Cl)(Cl)Cl (configuration not stated) |  | 1.58 µM (active) |
| COc1ccccc1-c1cc(Nc2ccn[nH]2)ncn1 |  | 3.98 µM (active) |
| CCCCCCCCCCCCCCCC(=O)C(F)(F)F | -11.7% (inactive) |  |
| C=CCN(CC=C)C(=S)NC(=O)c1ccc(OC)c(Br)c1 |  | 0.891 µM (active) |
| COc1ccc(Br)cc1/C=C/C(=O)Nc1c(C)cccc1C |  | 4.47 µM (active) |
| CN(C)CCCN1c2ccc3ccccc3c2Sc2cccc(Cl)c21 | -11.7% [at 11.4 µM] (inactive) |  |
| CCC(=O)Nc1nnc(C(C)(C)C)s1 | -12% (inactive) |  |
| Cc1ccc(-n2nnnc2-c2cnc3ccc(Cl)cc3c2-c2ccccc2)cc1 |  | 5.62 µM (active) |
| Cc1nn(-c2ccccc2)c(-c2ccccc2)c1C(=O)O | -1.38% (inactive) |  |
| O=C(O)COc1c(Cl)cc(Cl)c2cccnc12 | -9.36% [at 11.4 µM] (inactive) |  |
| COC(=O)[C@@H]1O[C@@H](c2c(OC)c(OC)c(C)c(OC)c2OC)[C@H](C)[C@@H](O)[C@@H]1C | -7.25% [at 11.4 µM] (inactive) |  |
| CC(C)Cn1cnc2c(Sc3c([N+](=O)[O-])ncn3C)nc(N)nc21 | -7.97% [at 11.4 µM] (inactive) |  |
| COC(=O)[C@@]1(Cc2ccccc2)[C@H]2c3cc(C(=O)N4CCCC4)n(Cc4c(CO)[nH]cc(C)c4=O)c3C[C@H]2CN1C(=O)c1ccccc1 |  | 2.51 µM (active) |
| Cc1ccsc1-c1nc(-c2ccccc2)c(-c2ccccc2)[nH]1 |  | 14.1 µM (active) |
| CN(C(=O)COc1cccc(Br)c1)C1CCS(=O)(=O)C1 (configuration not stated) | -25.4% (inactive) |  |
| CN(C)c1ncc2nc(-c3cccc(C#N)c3)c(=O)n(CCC#N)c2n1 | 10.2% (inactive) |  |
| NC(=O)c1ccc(-c2nc(-c3ccc4c(c3)OCO4)c(-c3ccccn3)[nH]2)cc1 |  | 10 µM (active) |
| COc1cc(/C=N/Nc2snc(SC)c2C#N)cc(OC)c1OC |  | 7.94 µM (active) |

| SMILES | activity, negative = inhibition | AC50 |
| --- | --- | --- |
| COc1ccccc1-c1nc(NC2CC2)c2ccccc2n1 |  | 12.6 µM (active) |
| CC(C)SC(=N)N | -8.48% (inactive) |  |
| CN(Cc1ccco1)c1ncncc1-c1cccc(NS(C)(=O)=O)c1 |  | 0.794 µM (active) |
| CN(C)CCCN=c1c2ccccc2n(C)c2[nH]c(=O)n(C)c(=O)c12 | 2.56% [at 11.4 µM] (inactive) |  |
| COc1cccc(-n2ccnc2SCC(=O)Nc2nccs2)c1 |  | 3.55 µM (active) |
| C=CCn1c(SCc2ccccc2)nc2scc(-c3ccc(C)o3)c2c1=O | -11.1% (inactive) |  |
| C[C@@H]1CC[C@@H]2C(=O)N3[C@@H](CC[C@@H](C)[C@@H]3c3ccc(-c4ccco4)cc3)C(=O)N2[C@H]1c1ccc(-c2ccco2)cc1 | -15.7% [at 11.4 µM] (inactive) |  |
| Cc1cc(C(=O)OC2CCOC2=O)c2ccccc2n1 (configuration not stated) | -7.34% [at 11.4 µM] (inactive) |  |
| C=CCSc1nc2ccccc2c(=O)n1Cc1ccco1 | -25.8% [at 11.4 µM] (inactive) |  |
| COCCNc1nc(-c2ccccc2Cl)nc2ccccc12 |  | 12.6 µM (active) |
| CC(=O)O[C@H]1CC[C@@]2(C)C(=CC[C@@H]3[C@H]4CC[C@@H]([C@H](C)C(=O)O)[C@]4(C)CC[C@H]32)C1 | 1.09% [at 11.4 µM] (inactive) |  |
| CCOCC(=O)Nc1cc(-c2cn3cccnc3n2)ccc1C | 24.8% (inactive) |  |
| O=S(=O)(c1ccccc1)N1CCC2(CC1)CN(c1ncccn1)C2 | 3.08% (inactive) |  |
| COc1ccc2nc(C)cc(SCC(=O)NNC(=O)COc3ccc(C)cc3)c2c1 |  | 2.24 µM (active) |
| O=C1CCCN1CC(CN1CCOCC1)Sc1nnnn1-c1ccccc1 (configuration not stated) |  | 15.8 µM (active) |
| COc1ccc(C(=O)N/N=C(\C)Cn2nc([N+](=O)[O-])cc2C)cc1 | -3.05% [at 2.29 µM] (inactive) |  |
| Cc1cc(C(C)(C)CC(C)(C)C)ccc1OCCOCC[N+](C)(C)Cc1ccccc1 | -26% [at 25.6 µM] (inactive) |  |
| CC(C)=CC(=O)OCC(=O)Nc1ncc(Cl)c(C)c1Cl | -10.4% (inactive) |  |
| CCCCCCCCCCCCCCCCCCc1ccc(C(=O)/C=C\C(=O)O)cc1 | -8.11% (inactive) |  |
| CCN(CC)S(=O)(=O)N1CCC(C(=O)NCc2ccc(C)cc2)CC1 |  | 11.2 µM (active) |
